# Test results as given in PubChem BioAssay AID1159580 (chemical genetic matrix, 2015).
# Screen size: about 5,500 compounds; about 2,000 (36%) were called active. About 18% were inconclusive and are not listed. Some of the results follow. Values without a mark were called inactive. Rule as the data show it: active = normalized growth mostly below about 0.91 (no sharp cut-off); inconclusive = no clear call, values can overlap the other calls; inactive = mostly above about 0.92.
# Assay: chemical genetic growth profiling, strain panel (AID 1159580);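 also: tested at 20 µM; growth read once vehicle control cultures reached saturation at 30 °C; 1 = growth at the plate median or of vehicle wells; lower values mean less growth of the strain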
# Conditions: S. cerevisiae deletion strains, growth OD
# [1] = locus YAL013W, strain DEP1, hits give low values
# [2] = locus YBR229C, strain ROT2, hits give low values
# [3] = locus YDL101C, strain DUN1, hits give low values
# [4] = locus YDL134C, strain PPH21, hits give low values
# [5] = locus YDR150W, strain NUM1, hits give low values
# [6] = locus YEL061C, strain CIN8, hits give low values
# [7] = locus YGR078C, strain PAC10, hits give low values
# [8] = locus YHR030C, strain SLT2, hits give low values
# [9] = locus YHR087W, strain rtc3, hits give low values
# [10] = locus YJR043C, strain POL32, hits give low values
# [11] = locus YJR075W, strain HOC1, hits give low values
# [12] = locus YLR039C, strain RIC1, hits give low values
# [13] = locus YLR058C, strain SHM2 (second series), hits give low values
# [14] = locus YLR085C, strain ARP6, hits give low values
# [15] = locus YLR262C, strain YPT6, hits give low values
# [16] = locus YML094W, strain GIM5, hits give low values
# [17] = locus YMR219W, strain ESC1, hits give low values
# [18] = locus YMR263W, strain SAP30, hits give low values
# [19] = locus YMR307W, strain GAS1, hits give low values
# [20] = locus YNL128W, strain TEP1, hits give low values
# [21] = locus YNL153C, strain GIM3, hits give low values
# [22] = locus YNL298W, strain CLA4 (second series), hits give low values
# [23] = locus YNL322C, strain KRE1, hits give low values
# [24] = locus YNR030W, strain Alg12, hits give low values
# [25] = locus YPL055C, strain LGE1, hits give low values
# [26] = locus YPL241C, strain CIN2, hits give low values
# [27] = locus YPR135W, strain CTF4, hits give low values
compound,measurement,setting,value
CC(=O)Nc1ccc(C(F)(F)F)cc1Br,normalized growth,[1],1
same,normalized growth,[2],1.01
same,normalized growth,[3],0.979
same,normalized growth,[4],0.98
same,normalized growth,[5],0.862
same,normalized growth,[6],0.967
same,normalized growth,[7],0.993
same,normalized growth,[8],0.896
same,normalized growth,[9],1.05
same,normalized growth,[10],0.932
same,normalized growth,[11],0.99
same,normalized growth,[12],1
same,normalized growth,[13],0.972
same,normalized growth,[14],0.933
same,normalized growth,[15],1
same,normalized growth,[16],0.996
same,normalized growth,[17],0.999
same,normalized growth,[18],0.965
same,normalized growth,[19],1.06
same,normalized growth,[20],0.964
same,normalized growth,[21],0.994
same,normalized growth,[22],0.957
same,normalized growth,[23],0.989
same,normalized growth,[24],0.993
same,normalized growth,[25],1.05
same,normalized growth,[26],1
same,normalized growth,[27],0.897
O=C(Nc1ccccc1)Nc1ccc(C(F)(F)F)cc1Br,normalized growth,[1],0.968
same,normalized growth,[2],0.985
same,normalized growth,[3],1.04
same,normalized growth,[4],0.967
same,normalized growth,[5],0.957
same,normalized growth,[6],0.981
same,normalized growth,[7],0.948
same,normalized growth,[8],0.749
same,normalized growth,[9],0.941
same,normalized growth,"locus YJL187C, strain SWE1, hits give low values",0.943
same,normalized growth,[10],0.926
same,normalized growth,[11],0.906
same,normalized growth,[12],0.843
same,normalized growth,[13],0.969
same,normalized growth,[14],0.728 (active)
same,normalized growth,[15],0.948
same,normalized growth,[16],0.957
same,normalized growth,[17],0.99
same,normalized growth,[18],0.917
same,normalized growth,[19],0.54 (active)
same,normalized growth,[20],0.957
same,normalized growth,[21],0.979
same,normalized growth,[22],0.799 (active)
same,normalized growth,[23],0.995
same,normalized growth,[24],0.887
same,normalized growth,"locus YOL006C, strain TOP1, hits give low values",0.722 (active)
same,normalized growth,[25],0.842
same,normalized growth,[26],0.885
same,normalized growth,[27],0.878
